# From PubChem BioAssay AID686978 (National Center for Advancing Translational Sciences (NCATS), 2013)
# Hit rate of the full screen: of about 420,000 compounds, about 64,000 (15%) were called active. Inconclusive results (about 27%) are left out. Not all results are given here. Unmarked numbers belong to inactive results. The call rests on the fitted dose curve; in most records, active means well fitted inhibition curve with a large enough effect; inconclusive means small, poorly fitted or top-dose-only effect; inactive means flat fitted curve, though single readings scatter.
# Assay: qHTS for Inhibitors of human tyrosyl-DNA phosphodiesterase 1 (TDP1): qHTS in cells in absence of CPT; further: nearly all actives have a fitted effect of over 55% in size
# Details: DT40 Tdp1-/- hTDP1 cells, no CPT, ATP luminescence, 48 h; activity change, negative = growth inhibition: at 46.2 µM (top of the series)
# In short: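 Chicken DT40 Tdp1-/- cells stably complemented with human TDP1 were seeded at 400 cells/well with DMSO in place of 20 nM camptothecin. After compound pinning, cells grew at least 48 hr at 37 °C; viability read by CellTiter-Glo luminescence.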
# On the % scale 0 is the no-effect control and ±100 the full control effect; potency means the concentration at half of the fitted maximal effect.
SMILES,"activity change, negative = growth inhibition [%]",Potency
COc1ccc(CCNC(=O)C(=O)NCC2OCCN2S(=O)(=O)c2ccc(OC)c(C)c2)cc1 (stereo not given),–,18.4 µM (active)
CCc1ccccc1NC(=O)CSc1nnc([C@@H](NC(=O)OC(C)(C)C)C(C)C)o1,-11,–
CCCCc1nn2c(=O)cc(COC(=O)c3ccccc3NC(=O)C(C)(C)C)nc2s1,3.41,–
CC(NC(=O)c1ccco1)C(=O)Nc1nc(-c2ccccn2)cs1 (stereo not given),–,5.8 µM (active)
Cc1cccc(NC(=O)Cn2c(C(F)(F)F)nc3ccccc32)c1C,-20.7,–
COC(=O)c1ccc(C2CC(=O)Nc3cc(OC)c(OC)cc32)cc1 (stereo not given),-16.9,–
CC[N+]1(CC)CC2=Cc3ccccc3CC2C1 (stereo not given),-19.9,–
O=C(Cn1ncc2c3ccccc3n(Cc3ccccc3)c2c1=O)NC1CCCCCC1,–,3.66 µM (active)
O=C(NNC(=O)c1cccnc1)Nc1ccccc1,-3.5,–
Cc1ccc(N(NC(=O)C(C)(C)O)C(=O)c2ccccc2)cc1C,-27,–
O=C(Nc1ccccc1C(=O)N1CCOCC1)c1ccc(Cl)cc1,4.37,–
O=C(COc1ccc(S(=O)(=O)N2CCOCC2)cc1Cl)N1CCOCC1,-24.9,–
O=C(O)CCCC(=O)N1N=C(c2ccco2)CC1c1ccco1 (stereo not given),-3.36,–
O=C(Nc1cccc2cccnc12)c1cccc(Cl)c1,-25.7,–
COCCOC(=O)C1=C(C)NC(=O)NC1c1ccc(Cl)cc1 (stereo not given),-8.4,–
O=C(N/N=C/c1c[nH]c2ccccc12)c1ccccc1O,-15.3,–
C=CCn1c(-c2ccc(Cl)cc2)ccc(C#N)c1=O,-34.7,–
Cc1sc2nc(SCC(N)=O)n(C)c(=O)c2c1C,-15.2,–
O=C1CC2(CCCC2)Oc2ccc(Cl)cc21,5.04,–
O=C(NCc1ccc(Cl)c(Cl)c1)c1cccnc1,-24.1,–
COc1ccc(CCNC(=O)Cn2c(=O)n(CC3CCCO3)c(=O)c3ccccc32)cc1OC (stereo not given),-21.2,–
Cc1ccc(NC(=O)CN2CCc3ccccc3C2)cc1,-22.2,–
CC1(C)CC(=O)C=C(N2CCOCC2)C1,20.4,–
CNS(=O)(=O)c1ccc(NC(=O)Nc2ccc3c(c2)OCO3)cc1,-12,–
O=c1c2ccccc2c(-c2ccccc2)nn1-c1ccccn1,-23,–

SMILES,"activity change, negative = growth inhibition [%]",Potency
COC(=O)c1ccc(CSc2nc3cc(Cl)ccc3o2)cc1,-11.2,–
CC(C)c1ccc(Nc2nnc(SCC(=O)c3nnc(-c4ccccc4)o3)s2)cc1,–,11.6 µM (active)
CCN(CC)Cc1csc2ccc(Br)cc12,-6.04,–
CCN(CC(=O)NC(C)C)C(=O)c1cc(S(=O)(=O)N2CCCCC2)ccc1N1CCCCC1,-13.3,–
CC(C)CCn1c(CN(C)Cc2ccccc2)nc2c1c(=O)n(C)c(=O)n2C,–,6.51 µM (active)
O=C(CN1CCOCC1)Nc1cc(Cl)ccc1Cl,-6.59,–
Cc1cc(NS(=O)(=O)c2ccc(NC(=O)c3cccc(OC(F)F)c3)cc2)nc(C)n1,-6.76,–
Cc1cccc(NC(=O)Cn2cc(S(=O)(=O)Cc3ccccc3Cl)c3ccccc32)c1,–,20.6 µM (active)
NC(N)=NCCCc1cn(CC(=O)N2CCNCC2)nn1,8.18,–
CN(c1ccccc1)S(=O)(=O)c1ccc(Cl)c(C(=O)OCC(=O)N2CCOCC2)c1,10.2,–
Nc1cc(=O)c2[nH]cnc2[nH]1,3.63,–
Nc1ccc(/C=C/c2ccnc3ccccc23)c([N+](=O)[O-])c1,–,10 µM (active)
COC(=O)N/N=C/c1c[n+]([O-])c2ccccc2[n+]1[O-],–,0.0422 µM (active)
COc1ccc(/C(O)=C2\C(=O)C(=O)N(Cc3ccco3)C2c2ccc(OC)cc2OC)cc1 (stereo not given),-12.4,–
Cc1csc(NC(=O)Nc2ccccc2[N+](=O)[O-])n1,-20.3,–
Cc1cc(F)ccc1S(=O)(=O)Nc1ccc(C(=O)N(C)Cc2ccco2)cc1,-6.11,–
O=C(NCc1nnc(SCC(=O)N2CCCCCC2)o1)c1ccc(F)cc1,-8.37,–
COc1ccccc1N(CC(=O)N1CCCCC1)S(=O)(=O)c1ccccc1,-24.2,–
COc1ccccc1C(=O)NCCC(=O)NC(C)CCc1ccccc1 (stereo not given),-17.9,–
CCOC(=O)CSc1nc(C)cc2c1C(=O)OC2,9.81,–
Cc1csc(CN(C)C(=O)CC2C(=O)NCCN2CC(C)(C)C)n1 (stereo not given),10.7,–
CC(C)(C)OC(=O)N(Cc1ccco1)S(=O)(=O)c1ccccc1Br,3,–
CC(C)Oc1ccc(S(=O)(=O)N2CCOCC2)cc1NC(=O)C1CCCC1,1.44,–
O=C1C(Cl)=C(Oc2ccccc2)C(=O)c2ccccc21,–,0.259 µM (active)
O=C(CCc1nc(CN2CCN(S(=O)(=O)c3ccc(F)cc3)CC2)no1)N1CCCCC1,-13.9,–
